Inconclusive results are not listed. Unmarked numbers belong to inactive results. Unless noted, calls follow the shape of the full dose curve.
Assay: Cell Viability - Hek293 (AID 427;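 active = compounds whose dose-response curve shows a full or clear partial loss of cell viability, called from curve shape rather than a numeric limit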;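 also: cells exposed to compound for 40 hours at 37 °C before reading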)
Details: qHTS
Outline: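 qHTS, human embryonic kidney (adenovirus-transformed) cells; 40 hr cpd, 37 °C; CellTiter-Glo ATP luminescence. Norm: DMSO = 0, 100 uM tamoxifen = 100% inhibition. Hill-fit AC50.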
`Oc1c(Cl)ccc(Cl)c1Cl` gave a Potency of over 92 µM.
With `CCCCCO` the Potency was over 92 µM.
Work on `CCCCCCC(=O)O` yielded a Potency of over 92 µM.
`CCCCCCCCC/C=C/CC1CC(=O)OC1=O` (configuration not stated) showed a Potency of over 92 µM.
Compound `c1ccc(Nc2ccccc2)cc1` has a Potency of over 92 µM.
`O=[N+]([O-])c1ccc(Cl)cc1Cl` showed a Potency of over 92 µM.
Compound `CCc1ccccc1` has a Potency of over 92 µM.
With `FC(F)(F)c1cccc(Cl)c1` the Potency was over 92 µM.
For `FB(F)F`, the Potency was over 92 µM.
`C=C(C)C(=O)OC` showed a Potency of over 92 µM.
Compound `O=C(O)CN(CC(=O)O)CC(=O)O` has a Potency of over 92 µM.
`CC=O` showed a Potency of over 92 µM.
`Cc1ccc(Cl)cc1` showed a Potency of over 92 µM.
Work on `C=Cc1ccc(C=C)cc1` yielded a Potency of over 92 µM.
Compound `CC(O)CC(C)O` (configuration not stated) has a Potency of over 92 µM.
With `O=C(Cl)c1c(Cl)cccc1Cl` the Potency was over 92 µM.
In the case of `O=C(O)c1cccc([N+](=O)[O-])c1`, the Potency was over 92 µM.
For `Clc1cc(Cl)cc(Cl)c1`, the Potency was over 92 µM.
With `NC(N)=S` the Potency was over 92 µM.
For `CC(C)(O)CCC(C)(C)O`, the Potency was over 92 µM.
`OC(CCl)CCl` showed a Potency of over 92 µM.
For `CCC(O)C(C)(C)C` (configuration not stated), the Potency was over 92 µM.
`CNC(=O)c1ccccc1` gave a Potency of over 92 µM.
In the case of `CCNc1ccccc1`, the Potency was over 92 µM.
In the case of `c1ccsc1`, the Potency was over 92 µM.
In the case of `O=C(Cl)c1ccccc1[N+](=O)[O-]`, the Potency was over 92 µM.
Compound `Cc1ccc2cccnc2c1` has a Potency of over 92 µM.
In the case of `C/C(C=O)=C/c1ccccc1`, the Potency was over 92 µM.
For `CCCCCCCCCCCCC1CO1` (configuration not stated), the Potency was over 92 µM.
Work on `CC(=O)OC(C)=O` yielded a Potency of over 92 µM.
`CC(C)c1ccccc1` showed a Potency of over 92 µM.
With `COC(=O)c1ccccc1` the Potency was over 92 µM.
In the case of `C/C=C1\CC2C=CC1C2` (configuration not stated), the Potency was over 92 µM.
`C=C(C)C(=O)OCC(C)O` (configuration not stated) gave a Potency of over 92 µM.
In the case of `NC(=O)c1ccccc1[N+](=O)[O-]`, the Potency was over 92 µM.
With `CC(CCl)OC(C)CCl` (configuration not stated) the Potency was over 92 µM.
`Cc1cccc([N+](=O)[O-])c1C(=O)O` gave a Potency of over 92 µM.
In the case of `c1ccc(Oc2ccccc2)cc1`, the Potency was over 92 µM.
With `CN(C)CCCCl` the Potency was over 92 µM.

Assay: Cell Viability - HepG2 (AID 433);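 also: cells exposed to compound for 40 hours; potency for ATP loss meaning cytotoxicity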
Details: qHTS
Outline: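 In this qHTS format, a 40 h, 37 °C compound incubation of HepG2 cells in complete medium precedes a 20 min CellTiter-Glo step at room temperature. Tamoxifen and doxorubicin serve as positive controls; Hill-equation fits yield AC50.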
In the case of `Oc1c(Cl)ccc(Cl)c1Cl`, the Potency was over 92 µM.
Work on `CCCCCO` yielded a Potency of over 92 µM.
Work on `CCCCCCC(=O)O` yielded a Potency of over 92 µM.
`CCCCCCCCC/C=C/CC1CC(=O)OC1=O` (configuration not stated) gave a Potency of over 92 µM.
Work on `c1ccc(Nc2ccccc2)cc1` yielded a Potency of over 92 µM.
Compound `O=[N+]([O-])c1ccc(Cl)cc1Cl` has a Potency of over 92 µM.
With `CCc1ccccc1` the Potency was over 92 µM.
`FC(F)(F)c1cccc(Cl)c1` showed a Potency of over 92 µM.
In the case of `FB(F)F`, the Potency was over 92 µM.
With `C=C(C)C(=O)OC` the Potency was over 92 µM.
For `O=C(O)CN(CC(=O)O)CC(=O)O`, the Potency was over 92 µM.
`CC=O` gave a Potency of over 92 µM.
Work on `Cc1ccc(Cl)cc1` yielded a Potency of over 92 µM.
In the case of `C=Cc1ccc(C=C)cc1`, the Potency was over 92 µM.
`CC(O)CC(C)O` (configuration not stated) gave a Potency of over 92 µM.
Compound `O=C(Cl)c1c(Cl)cccc1Cl` has a Potency of over 92 µM.
With `O=C(O)c1cccc([N+](=O)[O-])c1` the Potency was over 92 µM.
For `Clc1cc(Cl)cc(Cl)c1`, the Potency was over 92 µM.
`NC(N)=S` showed a Potency of over 92 µM.
`CC(C)(O)CCC(C)(C)O` showed a Potency of over 92 µM.
`OC(CCl)CCl` gave a Potency of over 92 µM.
In the case of `CCC(O)C(C)(C)C` (configuration not stated), the Potency was over 92 µM.
`CNC(=O)c1ccccc1` showed a Potency of over 92 µM.
With `CCNc1ccccc1` the Potency was over 92 µM.
In the case of `c1ccsc1`, the Potency was over 92 µM.
In the case of `O=C(Cl)c1ccccc1[N+](=O)[O-]`, the Potency was over 92 µM.
`Cc1ccc2cccnc2c1` showed a Potency of over 92 µM.
In the case of `C/C(C=O)=C/c1ccccc1`, the Potency was over 92 µM.
Compound `CCCCCCCCCCCCC1CO1` (configuration not stated) has a Potency of over 92 µM.
Compound `CC(=O)OC(C)=O` has a Potency of over 92 µM.
`CC(C)c1ccccc1` gave a Potency of over 92 µM.
`COC(=O)c1ccccc1` showed a Potency of over 92 µM.
Compound `C/C=C1\CC2C=CC1C2` (configuration not stated) has a Potency of over 92 µM.
`C=C(C)C(=O)OCC(C)O` (configuration not stated) gave a Potency of over 92 µM.
`NC(=O)c1ccccc1[N+](=O)[O-]` gave a Potency of over 92 µM.
Compound `CC(CCl)OC(C)CCl` (configuration not stated) has a Potency of over 92 µM.
For `Cc1cccc([N+](=O)[O-])c1C(=O)O`, the Potency was over 92 µM.
With `c1ccc(Oc2ccccc2)cc1` the Potency was over 92 µM.
With `CN(C)CCCCl` the Potency was over 92 µM.

Assay: Cell Viability - MRC5 (AID 434);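 also: cells exposed to compound for 40 hours at 37 °C; potency reflects cytotoxicity seen as loss of intracellular ATP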
Details: MRC5 lung fibroblast viability, qHTS
Outline: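 ATP luminescence read-out (CellTiter-Glo, 20 min RT) after 40 hr, 37 °C compound exposure of 1500 MRC5 cells/well. Data normalized to DMSO (basal) and 100 uM tamoxifen (100% inhibition); AC50 from standard Hill equation.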
In the case of `Oc1c(Cl)ccc(Cl)c1Cl`, the Potency was over 92 µM.
`CCCCCO` showed a Potency of over 92 µM.
`CCCCCCC(=O)O` gave a Potency of over 92 µM.
Compound `CCCCCCCCC/C=C/CC1CC(=O)OC1=O` (configuration not stated) has a Potency of over 92 µM.
With `c1ccc(Nc2ccccc2)cc1` the Potency was over 92 µM.
`O=[N+]([O-])c1ccc(Cl)cc1Cl` gave a Potency of over 92 µM.
`CCc1ccccc1` showed a Potency of over 92 µM.
For `FC(F)(F)c1cccc(Cl)c1`, the Potency was over 92 µM.
In the case of `FB(F)F`, the Potency was over 92 µM.
With `C=C(C)C(=O)OC` the Potency was over 92 µM.
In the case of `O=C(O)CN(CC(=O)O)CC(=O)O`, the Potency was over 92 µM.
`CC=O` showed a Potency of over 92 µM.
Compound `Cc1ccc(Cl)cc1` has a Potency of over 92 µM.
`C=Cc1ccc(C=C)cc1` gave a Potency of over 92 µM.
Compound `CC(O)CC(C)O` (configuration not stated) has a Potency of over 92 µM.
Work on `O=C(Cl)c1c(Cl)cccc1Cl` yielded a Potency of over 92 µM.
In the case of `O=C(O)c1cccc([N+](=O)[O-])c1`, the Potency was over 92 µM.
With `Clc1cc(Cl)cc(Cl)c1` the Potency was over 92 µM.
`NC(N)=S` showed a Potency of over 92 µM.
For `CC(C)(O)CCC(C)(C)O`, the Potency was over 92 µM.
Work on `OC(CCl)CCl` yielded a Potency of over 92 µM.
With `CCC(O)C(C)(C)C` (configuration not stated) the Potency was over 92 µM.
`CNC(=O)c1ccccc1` showed a Potency of over 92 µM.
`CCNc1ccccc1` showed a Potency of over 92 µM.
Compound `c1ccsc1` has a Potency of over 92 µM.
Work on `O=C(Cl)c1ccccc1[N+](=O)[O-]` yielded a Potency of over 92 µM.
With `Cc1ccc2cccnc2c1` the Potency was over 92 µM.
With `C/C(C=O)=C/c1ccccc1` the Potency was over 92 µM.
`CCCCCCCCCCCCC1CO1` (configuration not stated) gave a Potency of over 92 µM.
`CC(=O)OC(C)=O` showed a Potency of over 92 µM.
With `CC(C)c1ccccc1` the Potency was over 92 µM.
`COC(=O)c1ccccc1` showed a Potency of over 92 µM.
Compound `C/C=C1\CC2C=CC1C2` (configuration not stated) has a Potency of over 92 µM.
`C=C(C)C(=O)OCC(C)O` (configuration not stated) gave a Potency of over 92 µM.
In the case of `NC(=O)c1ccccc1[N+](=O)[O-]`, the Potency was over 92 µM.
`CC(CCl)OC(C)CCl` (configuration not stated) showed a Potency of over 92 µM.
With `Cc1cccc([N+](=O)[O-])c1C(=O)O` the Potency was over 92 µM.
For `c1ccc(Oc2ccccc2)cc1`, the Potency was over 92 µM.
`CN(C)CCCCl` gave a Potency of over 92 µM.
Potency is read from the fitted curve at half-maximal effect.
